Compounds with a hit are over-represented: about 6% of the library has one in this group of screens.
D3 antag: antagonists of human D3 dopamine receptor. actives 2.5% (n = 360,000). D3R cells, DiscoveRx beta-arrestin luminescence, antagonist mode; active compounds read low. max response, negative = inhibition, %. AID 652054; in the data active = max response below about -50%; inconclusive = no clear call, values can overlap the other calls
Target sequence (P35462 whole entry, looked up): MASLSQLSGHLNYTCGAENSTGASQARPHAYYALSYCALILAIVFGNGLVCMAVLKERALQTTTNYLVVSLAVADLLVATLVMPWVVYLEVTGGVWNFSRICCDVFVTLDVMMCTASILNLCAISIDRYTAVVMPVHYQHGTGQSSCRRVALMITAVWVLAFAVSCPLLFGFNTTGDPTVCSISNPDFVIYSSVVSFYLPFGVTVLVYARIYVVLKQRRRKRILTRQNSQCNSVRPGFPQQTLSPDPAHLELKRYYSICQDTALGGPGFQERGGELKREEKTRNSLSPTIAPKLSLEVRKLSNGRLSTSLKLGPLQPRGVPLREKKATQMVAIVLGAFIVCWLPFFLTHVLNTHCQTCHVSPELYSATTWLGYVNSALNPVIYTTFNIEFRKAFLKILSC
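Cells expressing the human receptor were seeded at 1500 cells/well, incubated overnight at 37 degrees C in 5% CO2, then exposed to library compounds with dopamine controls for 90 minutes at 37 degrees C before luminescent detection.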
D1 antagonist: human D1 dopamine receptor antagonism. activity change, negative = inhibition, % at 10 µM. AID 504652. actives 3.2% (n = 360,000). HEK293 TREx D1 cells, calcium flux, dopamine EC80; active compounds read low; in the data active = activity change below about -30%
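Compound effects on dopamine-evoked calcium signalling were measured in tetracycline-induced HEK293 Trex D1 cells. Dopamine at EC80 followed a 180 s compound pre-read, and fluorescence was tracked kinetically for 180 s more.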
D1 potentiator: potentiators of human D1 dopamine receptor. P21728. HEK293 TREx D1 cells, calcium flux, dopamine EC20 potentiation. potentiation, % at 10 µM. actives 0.036% (n = 360,000). AID 504651; in the data active = potentiation above about 30%
D1 agonist: activates the human D1 dopamine receptor; P21728; actives 1% (n = 360,000); HEK293 T-REx D1 cells, calcium flux, agonist mode; activation, % at 2 µM; in the data active = activation above about 30%
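Tetracycline-induced HEK293 TREx D1 cells, force-coupled to calcium signalling, were dye-loaded with a no-wash calcium kit. Compound was pin-added after a 10 s baseline. Fluorescence was read kinetically at 1 cycle/s for 180 s, with calcium rises flagged as agonism.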
D3 ag: D3 dopamine receptor (human) agonism; P35462; D3R DiscoveRx beta-arrestin cells, luminescence, 90 min; max activation, %; actives 0.58% (n = 410,000); in the data active = max activation above about 30%
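Agonist-mode cell screen: cells plated at 1500/well and incubated overnight at 37 °C, then exposed to library compounds for 90 min at 37 °C. Detection reagent was added for 30–60 min at room temperature, and luminescence was read.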
Numbers stand for hits; n = inactive; u = inconclusive; x = no result given; ! = not confirmed by another sample.

SMILES	D3 antag	D1 antagonist	D1 potentiator	D1 agonist	D3 ag
O=C(O)c1ccccc1N=Nc1ccc(O)cc1	-71	x	x	x	n
O=C(Nc1ccc(Oc2ccccc2)cc1)C1CCCO1 (stereo not drawn)	-79	n	n	n	n
CC(C)(CO)[C@@H](O)C(=O)NCCCC(=O)O	x	x	x	x	n
COc1ccc(NC(=O)CCCn2c(=O)c3sccc3n(Cc3ccccc3C)c2=O)cc1	n	n	n	n	n
COC(=O)c1ccc2c(=O)n(CCCCCC(=O)N3CCN(c4ccc(OC)cc4)CC3)c(=O)[nH]c2c1	x	n	n	n	n
CC(=O)c1cccc(NS(=O)(=O)c2cccc(S(=O)(=O)c3ccc(Br)cc3)c2)c1	x	-41.1	n	n	n
COc1ccc2ccccc2c1-c1sc(Nc2ccccc2)n[n+]1-c1ccc(F)cc1	-80.2	-39.6	n	36.9	n
Cc1nc(/C=C/c2ccccc2)[nH]c(=O)c1-c1ccccc1	n	-43	n	n	n
Cc1ccccc1N(C)S(=O)(=O)c1ccc2[nH]cc(C(=O)NCC3CCCO3)c(=O)c2c1 (stereo not drawn)	-69.3	n	n	n	n
COc1ccccc1N1CCN(Cc2nc(N)nc(Nc3ccccc3)n2)CC1	-71.1	n	n	n	n
Cc1nnc(SCc2cc(=O)[nH]c(Nc3nc(C)c4cc(C)c(C)cc4n3)n2)s1	n	-73	n	n	n
Cc1ccc(C)c(OCCC(=O)N2CCN(S(=O)(=O)c3ccc([N+](=O)[O-])cc3)CC2)c1	n	-32.6	n	n	n
COc1ccc(CCNC(=O)c2ccc(OC)c(OC)c2)cc1OC	n	n	n	n	n
CN1C(=O)c2cccc3c(Cl)ccc(c23)C1=O	n	n	n	n	n
O=C(Nc1cccc(N=Cc2cc(Cl)cc(Br)c2O)c1)c1ccco1	-75	n	n	n	n
O=C(Nc1ccc(F)c(Cl)c1)N1CCC(CN2CCOCC2)CC1	x	n	n	n	n
CNC(=O)c1ccc(CSc2nc3cccnc3n2Cc2cccc(F)c2)cc1	x	n	n	n	n
COc1ccccc1-c1nnc(C2CCN(S(=O)(=O)c3ccc([N+](=O)[O-])cc3)CC2)o1	n	n	n	37	n
COC(=O)c1c(-c2ccc(Cl)cc2)noc1N1CCN(c2cccc(OC)c2)CC1	x	n	n	n	82
O=C(Nc1ccc(F)cc1)c1ccc(CN2CCc3ccccc3C2)cc1	n	n	n	n	n
Cc1ccc(CN2CCC(C(=O)c3ccc(F)cc3)CC2)cc1	-122	x	x	x	n
CCn1nc(C)c(Br)c1-c1nc(CS(=O)(=O)c2ccc(F)cc2)no1	n	n	n	n	n
CC(=O)Nc1ccc(S(=O)(=O)N(C)Cc2ccccc2)cc1	n	n	n	n	n
COc1cccc(-c2cc3onc(-c4ccccc4)c3c(=O)n2C)c1	n	n	n	n	n
CCOc1ccc(NC(=O)CCS(=O)(=O)c2cccc3nonc23)cc1	x	n	n	n	n
SMILES	D3 antag	D1 antagonist	D1 potentiator	D1 agonist	D3 ag
COc1cc2c(cc1OC)[C@@H](c1ccccc1)CN(C)CC2	x	x	x	x	n
Nc1nc(SCc2ccc(Cl)cc2Cl)nc2nc3c(cc12)CCCC3	-57	n	n	n	n
COc1cc(NC(=O)Nc2nc(C(N)CCc3ccccc3)cs2)cc(OC)c1OC (stereo not drawn)	n	x	x	x	n
Cc1cc2c(C)nc(N/N=C/c3ccc(F)cc3)nc2o1	-56	n	n	n	n
CC(=O)c1cccc(CN2CCN(Cc3ccccc3)C(CCO)C2)c1 (stereo not drawn)	n	n	n	n	n
Oc1[nH]c2ccc(Br)cc2c1N=Nc1ccc(F)cc1	n	n	n	56	n
COc1ccc(C)cc1NC(=O)NCCC1=CCCCC1	-72.1	n	n	n	n
Cc1ccc(C)c(NC(=O)c2nc(S(C)(=O)=O)ncc2N(Cc2ccc(C(C)(C)C)cc2)Cc2ccco2)c1	x	n	n	n	n
COc1ccc(CCNC(=O)c2ccc(Nc3nc4ccccc4n4nnnc34)cc2)cc1OC	x	n	n	n	n
Oc1oc(-c2cccc3ccccc23)nc1/C=N/c1nccs1	u	n	n	43.6	n
CCOC(=O)C1CCCN(C(=O)c2cc(C)oc2C)CC1 (stereo not drawn)	n	x	x	x	n
Cc1ccc(Cn2c(=O)n(Cc3ccccc3)c(=O)c3oc4ccccc4c32)cc1	x	n	n	n	n
Cc1ncsc1CCOC(=O)c1cccc([N+](=O)[O-])c1	n	-32.8!	n	n	n
COc1ccc2nc(Nc3nc(CSc4nnnn4-c4ccccc4)cc(=O)[nH]3)nc(C)c2c1	-59	n	n	n	n
COC(=O)c1c(-c2ccc(Cl)cc2)noc1N1CCN(c2cccc(C)c2C)CC1	x	n	n	n	n
Cc1ccc(C(=O)OC(C)C(=O)NC2CCCCC2C)s1 (stereo not drawn)	n	n	x	n	n
N#Cc1ccc2c(c1)C[C@]1(CCCCN3C(=O)c4ccccc4C3=O)Oc3cc(-c4ccccc4)oc(=O)c3[C@H]2O1	x	n	n	n	x
O=C(Nc1cccc(Cl)c1)c1cc2c(=O)[nH]c3ccccc3c2s1	x	n	n	n	n
N#Cc1ccc(-c2cccnc2)nc1SCC(=O)c1ccccc1	n	n	n	108	n
CCn1cc(S(=O)(=O)c2ccc(OC)cc2)c(=O)c2cc(F)c(N3CCC(C)CC3)cc21	x	n	n	n	n
O=C(Nc1ccccc1C(=O)Nc1nnc(C(F)(F)F)s1)c1ccccc1Cl	n	-30	n	n	n
Cn1nc(-c2ccccc2)cc1NS(=O)(=O)c1ccccc1	n	-36.3	n	n	n
CC(C)Cn1c(=O)c2ccccc2n2c(CCC(=O)NC(C)c3ccccc3)nnc12 (stereo not drawn)	x	n	n	n	n
COc1ccc(S(=O)(=O)/N=C2\C=C(Nc3ccc(O)cc3)C(=O)c3ccccc32)cc1	-80	n	n	n	n
COc1ccc(CNCc2cccc(C)c2)cc1	u	n	n	n	n
SMILES	D3 antag	D1 antagonist	D1 potentiator	D1 agonist	D3 ag
CCSc1nnc(NC(=O)NCC(F)(F)F)s1	-82.6	n	n	n	n
CCOc1cc2sc(N3CCC(C(=O)Nc4ccccc4Cl)CC3)nc2cc1Br	x	n	n	n	n
Nc1ccc(NC(=S)Nc2ccccc2)cc1	n	-57	n	n	n
COC(=O)Cc1c(C)c2ccc(OCC(=O)N3CCOCC3)cc2oc1=O	u	-32	n	n	n
C[C@H](CO)N1C[C@H](C)[C@@H](CN(C)C(=O)Nc2ccc3c(c2)OCO3)Oc2c(NC(=O)Nc3ccc(C(F)(F)F)cc3)cccc2C1=O	n	x	x	x	32
CC(=O)Nc1sc(/C(C#N)=C/c2ccc(Cl)c(Cl)c2)nc1-c1ccc(C)cc1	n	-49.0	n	283.5	n
CC(C)c1ccc(NC(=O)CSC2=Nc3ccccc3C3=NC(CC(=O)NCc4ccc(F)cc4)C(=O)N23)cc1 (stereo not drawn)	x	n	n	n	n
O=C(c1cc(-c2ccc(Br)cc2)n[nH]1)N1CCN(S(=O)(=O)c2ccc(Br)s2)CC1	x	n	n	n	33.8
C=CCN1C(=O)c2ccccc2C1(O)Cc1ccccc1 (stereo not drawn)	n	n	n	n	n
O=C(COc1ccc2ccc(=O)oc2c1)N1CC[C@@]2(O)CCCC[C@H]2C1	n	-49	n	n	n

High-throughput results (PubChem BioAssay)
